Experimental findings from publication PMC7862700, “An all-to-all approach to the identification of sequence-specific readers for epigenetic DNA modifications on cytosine” are described below.

Experiment in all cases: DAPPL (digital affinity profiling via proximity ligation, sequencing); 10 mM Tris-HCl pH 7.5, 50 mM NaCl, 1 mM DTT, 4% glycerol, room temperature, 30 min; GST-TFs on glutathione beads, 16-mer random dsDNA library, 0.1% formaldehyde crosslink after washing; high values mean tight binding
Holding throughout (details): protein: recombinant; tags: N-terminal GST; dsDNA, one strand shown

The target of one assay is T1, FLI1 (Homo sapiens, UniProt Q01543 1-452).
T1 sequence: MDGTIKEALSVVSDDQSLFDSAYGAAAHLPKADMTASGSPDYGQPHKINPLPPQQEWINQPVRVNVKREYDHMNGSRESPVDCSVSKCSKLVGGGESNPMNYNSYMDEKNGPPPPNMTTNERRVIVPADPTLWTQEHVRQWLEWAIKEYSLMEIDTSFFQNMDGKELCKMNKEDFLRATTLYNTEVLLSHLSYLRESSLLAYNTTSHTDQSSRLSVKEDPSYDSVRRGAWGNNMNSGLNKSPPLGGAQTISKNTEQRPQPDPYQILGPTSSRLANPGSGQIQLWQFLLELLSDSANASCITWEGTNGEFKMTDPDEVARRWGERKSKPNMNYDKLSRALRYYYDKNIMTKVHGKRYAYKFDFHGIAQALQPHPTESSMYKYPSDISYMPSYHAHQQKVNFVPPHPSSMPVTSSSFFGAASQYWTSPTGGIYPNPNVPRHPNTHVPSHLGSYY
The method in brief: (§1)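 Pools were built from human transcription factors expressed in yeast as GST fusions, captured on glutathione beads and DNA-barcoded, along with a tag-only sample. Incubation with 200 nmole of a 16-mer random double-stranded DNA library lasted 30 min at room temperature in Tris/NaCl/DTT/glycerol buffer, and was followed by washing, 0.1% formaldehyde crosslinking, proximity ligation, PCR amplification and Illumina NextSeq500 sequencing. Binding signal is the quotient of each hexamer's read frequency for a factor and its frequency for the tag-only sample.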

The target of another assay is T2, GABPA (Homo sapiens, UniProt Q06546 1-454).
T2 sequence: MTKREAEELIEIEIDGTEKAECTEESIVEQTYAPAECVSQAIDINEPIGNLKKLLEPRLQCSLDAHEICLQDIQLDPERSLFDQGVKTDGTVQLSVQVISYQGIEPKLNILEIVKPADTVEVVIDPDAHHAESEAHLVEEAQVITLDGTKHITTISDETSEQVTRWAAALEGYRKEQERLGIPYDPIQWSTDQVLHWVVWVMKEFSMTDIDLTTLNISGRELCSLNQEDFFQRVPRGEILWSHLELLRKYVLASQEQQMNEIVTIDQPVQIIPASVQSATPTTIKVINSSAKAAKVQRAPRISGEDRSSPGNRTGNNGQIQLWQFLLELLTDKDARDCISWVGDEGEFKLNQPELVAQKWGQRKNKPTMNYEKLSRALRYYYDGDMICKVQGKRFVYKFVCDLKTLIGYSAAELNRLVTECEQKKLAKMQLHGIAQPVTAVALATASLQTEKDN
The method in brief: as §1

A further assay addresses T3, ERG (Homo sapiens, UniProt P11308 1-479).
T3 sequence: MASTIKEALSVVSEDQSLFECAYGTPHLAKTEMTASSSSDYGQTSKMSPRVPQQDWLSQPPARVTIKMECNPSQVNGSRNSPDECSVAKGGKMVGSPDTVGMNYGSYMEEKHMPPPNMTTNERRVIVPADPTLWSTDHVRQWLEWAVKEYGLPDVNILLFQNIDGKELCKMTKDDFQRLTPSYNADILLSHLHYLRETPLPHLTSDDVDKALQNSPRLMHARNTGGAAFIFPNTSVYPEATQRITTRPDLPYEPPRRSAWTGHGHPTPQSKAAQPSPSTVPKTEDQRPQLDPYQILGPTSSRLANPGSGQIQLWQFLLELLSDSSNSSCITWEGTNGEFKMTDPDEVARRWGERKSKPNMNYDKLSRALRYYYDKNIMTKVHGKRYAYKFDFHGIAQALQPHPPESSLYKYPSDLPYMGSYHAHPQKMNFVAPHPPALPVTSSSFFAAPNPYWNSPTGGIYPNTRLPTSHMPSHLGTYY
The method in brief:
as §1

The target in the next assay is T4, EHF (Homo sapiens, UniProt Q9NZC4 1-300).
T4 sequence: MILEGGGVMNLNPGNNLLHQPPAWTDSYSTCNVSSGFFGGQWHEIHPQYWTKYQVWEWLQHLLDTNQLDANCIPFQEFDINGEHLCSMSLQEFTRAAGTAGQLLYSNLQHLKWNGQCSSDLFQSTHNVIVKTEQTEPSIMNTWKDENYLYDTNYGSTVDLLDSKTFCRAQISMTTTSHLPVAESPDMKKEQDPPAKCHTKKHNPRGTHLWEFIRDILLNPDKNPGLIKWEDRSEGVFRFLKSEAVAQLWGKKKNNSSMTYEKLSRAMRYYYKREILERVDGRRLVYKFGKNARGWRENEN
The method in brief: as §1

The target in another assay is SPI1 (Homo sapiens, UniProt P17947 1-270). The method in brief:
as §1

A further assay has as its target ETV5 (Homo sapiens, UniProt P41161 1-510). The method in brief: as §1
The target of a further assay is T5, SPIC (Homo sapiens, UniProt Q8N5J4 1-248).
T5 sequence: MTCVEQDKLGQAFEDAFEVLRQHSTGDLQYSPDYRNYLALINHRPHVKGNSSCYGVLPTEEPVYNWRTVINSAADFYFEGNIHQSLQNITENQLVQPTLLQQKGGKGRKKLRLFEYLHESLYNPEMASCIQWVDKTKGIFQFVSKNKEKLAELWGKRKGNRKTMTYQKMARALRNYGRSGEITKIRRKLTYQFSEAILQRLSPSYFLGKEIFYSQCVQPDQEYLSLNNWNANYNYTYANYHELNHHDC
The method in brief:
as §1

The target of another assay is T6, ERF (Homo sapiens, UniProt P50548 1-548).
T6 sequence: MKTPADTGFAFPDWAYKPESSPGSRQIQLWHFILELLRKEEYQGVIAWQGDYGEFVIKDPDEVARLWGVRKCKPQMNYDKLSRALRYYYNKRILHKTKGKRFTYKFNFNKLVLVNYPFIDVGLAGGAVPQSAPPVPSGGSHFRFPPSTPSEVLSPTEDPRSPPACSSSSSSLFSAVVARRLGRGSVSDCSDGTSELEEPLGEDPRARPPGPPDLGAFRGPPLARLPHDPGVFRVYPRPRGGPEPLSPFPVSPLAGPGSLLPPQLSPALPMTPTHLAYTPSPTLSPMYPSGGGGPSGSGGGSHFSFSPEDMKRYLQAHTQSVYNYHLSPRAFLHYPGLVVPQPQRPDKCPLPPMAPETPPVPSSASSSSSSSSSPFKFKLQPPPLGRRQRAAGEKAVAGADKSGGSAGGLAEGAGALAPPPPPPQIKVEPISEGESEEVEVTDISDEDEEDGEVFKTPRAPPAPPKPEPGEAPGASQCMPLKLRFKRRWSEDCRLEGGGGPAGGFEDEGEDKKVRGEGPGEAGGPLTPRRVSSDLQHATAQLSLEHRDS
The method in brief: as §1

The next assay has as its target T7, ETV3L (Homo sapiens, UniProt Q6ZN32 1-361).
T7 sequence: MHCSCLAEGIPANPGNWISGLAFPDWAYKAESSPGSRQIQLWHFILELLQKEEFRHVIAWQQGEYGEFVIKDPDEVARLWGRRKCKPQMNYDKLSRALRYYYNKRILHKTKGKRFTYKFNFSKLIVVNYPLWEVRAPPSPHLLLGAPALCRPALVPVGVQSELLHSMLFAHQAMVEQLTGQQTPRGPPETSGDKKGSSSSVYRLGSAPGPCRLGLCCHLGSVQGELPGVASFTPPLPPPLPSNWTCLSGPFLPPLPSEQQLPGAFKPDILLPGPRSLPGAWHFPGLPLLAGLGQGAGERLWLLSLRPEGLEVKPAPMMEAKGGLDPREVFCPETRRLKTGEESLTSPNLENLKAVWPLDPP
The method in brief:
as §1

A further assay addresses T8, ETS2 (Homo sapiens, UniProt P15036 1-469).
T8 sequence: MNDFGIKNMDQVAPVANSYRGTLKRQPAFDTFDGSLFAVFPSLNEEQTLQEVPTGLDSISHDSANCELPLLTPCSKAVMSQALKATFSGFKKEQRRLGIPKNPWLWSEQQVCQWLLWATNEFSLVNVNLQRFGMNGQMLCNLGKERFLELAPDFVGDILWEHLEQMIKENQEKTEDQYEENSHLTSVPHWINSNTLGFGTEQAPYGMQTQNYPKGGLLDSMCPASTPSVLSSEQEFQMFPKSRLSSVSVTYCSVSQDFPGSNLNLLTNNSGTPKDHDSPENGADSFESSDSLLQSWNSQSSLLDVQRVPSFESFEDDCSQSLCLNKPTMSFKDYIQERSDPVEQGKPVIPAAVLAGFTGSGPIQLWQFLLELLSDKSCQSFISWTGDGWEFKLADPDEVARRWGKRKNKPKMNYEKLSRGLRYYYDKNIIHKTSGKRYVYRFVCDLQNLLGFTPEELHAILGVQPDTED
The method in brief:
as §1

Another assay concerns the target T9, ELF5 (Homo sapiens, UniProt Q9UKW6-2 1-255).
T9 sequence: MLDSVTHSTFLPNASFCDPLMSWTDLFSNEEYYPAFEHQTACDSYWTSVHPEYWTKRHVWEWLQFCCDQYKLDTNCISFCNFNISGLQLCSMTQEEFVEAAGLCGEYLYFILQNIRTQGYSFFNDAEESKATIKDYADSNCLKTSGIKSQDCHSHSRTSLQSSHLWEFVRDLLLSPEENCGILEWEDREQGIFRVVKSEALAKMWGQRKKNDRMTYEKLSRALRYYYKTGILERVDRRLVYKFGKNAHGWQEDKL
The method in brief: as §1

The next assay has as its target ETV6 (Homo sapiens, UniProt P41212 1-452). The method in brief:
as §1

ETV6, sequence (P41212 whole entry): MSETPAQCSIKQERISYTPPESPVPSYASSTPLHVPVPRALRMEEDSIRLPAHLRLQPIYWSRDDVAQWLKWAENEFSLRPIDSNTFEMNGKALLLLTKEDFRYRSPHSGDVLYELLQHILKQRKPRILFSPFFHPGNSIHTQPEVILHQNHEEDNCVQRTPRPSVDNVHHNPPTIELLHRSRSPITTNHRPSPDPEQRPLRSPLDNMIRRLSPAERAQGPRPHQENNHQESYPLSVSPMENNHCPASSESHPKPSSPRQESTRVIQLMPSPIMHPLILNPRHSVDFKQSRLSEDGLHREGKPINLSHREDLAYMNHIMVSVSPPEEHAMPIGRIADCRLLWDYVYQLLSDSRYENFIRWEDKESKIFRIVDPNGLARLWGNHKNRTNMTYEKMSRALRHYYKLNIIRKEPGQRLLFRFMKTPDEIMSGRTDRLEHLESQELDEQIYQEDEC
ETV5, sequence (P41161 whole entry): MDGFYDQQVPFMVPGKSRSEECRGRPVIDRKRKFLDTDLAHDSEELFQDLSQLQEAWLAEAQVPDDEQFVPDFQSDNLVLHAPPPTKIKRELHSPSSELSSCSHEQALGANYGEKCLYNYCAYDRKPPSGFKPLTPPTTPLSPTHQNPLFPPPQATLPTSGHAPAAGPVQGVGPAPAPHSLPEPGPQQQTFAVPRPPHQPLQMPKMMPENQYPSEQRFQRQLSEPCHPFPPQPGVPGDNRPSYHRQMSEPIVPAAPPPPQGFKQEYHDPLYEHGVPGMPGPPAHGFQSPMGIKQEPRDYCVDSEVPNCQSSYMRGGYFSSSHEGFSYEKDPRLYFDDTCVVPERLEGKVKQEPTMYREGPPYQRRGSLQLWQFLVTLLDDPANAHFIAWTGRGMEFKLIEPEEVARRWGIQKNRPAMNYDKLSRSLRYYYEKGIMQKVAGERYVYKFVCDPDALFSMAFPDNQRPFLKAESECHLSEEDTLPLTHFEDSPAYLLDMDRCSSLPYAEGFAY

In the case of GTAGTT, the binding signal was 1.1 fold enrichment (6-mer frequency, TF over GST control) with FLI1; 1.05 fold enrichment (6-mer frequency, TF over GST control) in the assay with GABPA; 1.01 fold enrichment (6-mer frequency, TF over GST control) in the assay with ERG; 1.07 fold enrichment (6-mer frequency, TF over GST control) with EHF; 1.01 fold enrichment (6-mer frequency, TF over GST control) with SPI1; 1.04 fold enrichment (6-mer frequency, TF over GST control) with ETV5. In addition, the binding signal with SPIC was 1.05 fold enrichment (6-mer frequency, TF over GST control); with ERF, 1.07 fold enrichment (6-mer frequency, TF over GST control); with ETV3L, 1.01 fold enrichment (6-mer frequency, TF over GST control); in the assay with ETS2 it was 1.02 fold enrichment (6-mer frequency, TF over GST control); in the assay with ELF5, 1.07 fold enrichment (6-mer frequency, TF over GST control); with ETV6, 1.08 fold enrichment (6-mer frequency, TF over GST control).
